About 83,000 compounds went through this panel and 20% of them were active in at least one assay; those are over-represented in the sample as a whole.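 Note: values are percent growth. 100 is the growth of untreated cells, values between 100 and 0 indicate rising inhibition; between -100 and 0 indicates cell death.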 A number with no mark means an inactive call. The source made the active and inactive calls. The calls were made as follows: active = growth percent below 10; inactive = the rest.
Experiments:
Experiment in all cases: NCI-60 one-dose screen, 48 h (100 = growth as untreated, 0 = no growth, -100 = all killed)
Details in all cases: 10 µM unless noted
[1] = tested on: RPMI-8226 leukemia
[2] = tested on: OVCAR-8 ovarian
[3] = tested on: OVCAR-5 ovarian
[4] = tested on: OVCAR-4 ovarian
[5] = tested on: SK-OV-3 ovarian
[6] = tested on: IGROV1 ovarian
[7] = tested on: OVCAR-3 ovarian
[8] = tested on: HS 578T breast
[9] = tested on: NCI/ADR-RES ovarian
[10] = tested on: T-47D breast
[11] = tested on: BT-549 breast
[12] = tested on: MDA-MB-435 melanoma
[13] = tested on: SW-620 colon
[14] = tested on: MCF7 breast
[15] = tested on: HCT-116 colon
[16] = tested on: HCC-2998 colon
[17] = tested on: KM12 colon

SMILES	growth [1]	growth [2]	growth [3]	growth [4]	growth [5] [%]	growth [6]	growth [7]	growth [8]	growth [9] [%]	growth [10]	growth [11]	growth [12]	growth [13]	growth [14]	growth [15]	growth [16]	growth [17]
C=C1C(=O)O[C@H]2[C@H]1CC/C(Cn1cc(-c3ccsc3)nn1)=C\CC[C@@]1(C)O[C@@H]21	-43.2% (active)	-4.45% (active)	-18.3% (active)	-46.6% (active)	83.1	-16% (active)	-94.8% (active)	28.2%	32	-62% (active)	-56.3% (active)	-16% (active)	-71.3% (active)	-72.6% (active)	-96.4% (active)	-46.7% (active)	34.3%
COc1ccc(/C(=N\O)c2cc(OC)c(OC)c(OC)c2)c(OC)c1N	24.2%	18%	47.8%	42.9%	43	46.1%	-25.1% (active)	7.51% (active)	18.2	45.1%	2.29% (active)	-66.3% (active)	23.4%	15.6%	7.66% (active)	35.7%	11.7%
CCN(CC)S(=O)(=O)c1ccc2[nH]c(=O)cc(C(=O)Nc3ccc(OC)cc3OC)c2c1	108%	109%	100%	115%	108	34.4%	118%	103%	99.6	101%	136%	108%	108%	99.6%	97.3%	75.3%	110%
c1ccc([P+](CCC[P+](c2ccccc2)(c2ccccc2)c2ccccc2)(c2ccccc2)c2ccccc2)cc1	1.19% (active)	70.6%	89.7%	66.7%	93.2	59.1%	54.1%	94.8%	104	45.2%	75.9%	38.6%	85.4%	59%	67.5%	48.1%	45.5%
O=C(NCCCN1CCN(CCCNC(=O)C2CCCCC2)CC1)C1CCCCC1	93.3%	101%	104%	102%	91.6	104%	99.3%	102%	112	90%	96.4%	96.4%	95%	95.7%	95.6%	99.9%	104%
O=C(Nc1ccc(F)c(Cl)c1)c1n[nH]c(=O)c2ccccc12	119%	95.4%	107%	96.1%	119	8.17% (active)	94.6%	129%	112	81.1%	132%	93.2%	107%	60.6%	101%	103%	92.4%
CCCCNC(=O)NS(=O)(=O)c1ccc(N2N=C(c3ccc(C)cc3C)CC2c2ccc(OC)cc2)cc1 (stereo not given)	40.3%	62.9%	89.6%	68.4%	101	98.9%	75.2%	87.3%	45	75%	49.9%	9.96% (active)	75.9%	48.7%	51.6%	58.6%	48%
COc1cc(/C=C2\CCCC3=C2NC(C)=NC3c2cc(OC)c(OC)c(OC)c2)cc(OC)c1OC (stereo not given)	-15.1% (active)	5.87% (active)	10.8%	42.2%	43.9	30.7%	28%	48.6%	14.5	79.2%	2.96% (active)	5.2% (active)	-8.03% (active)	23%	-78.2% (active)	11.9%	2.95% (active)
Cc1ccc(S(=O)(=O)N2CCC(C(=O)Nc3ccc(F)cc3F)CC2)cc1	86.5%	97.8%	98%	83.7%	92.3	-38.5% (active)	91.6%	-32.4% (active)	95.4	88.8%	96.9%	95%	103%	93.2%	101%		109%
COC(=O)c1ccc2nc(-c3cc4ccccc4n3C)n(CCCCOc3cc4c(cc3OC)C(=O)N3CCC[C@H]3C=N4)c2c1	-32.9% (active)	16.5%	-1.18% (active)	-24% (active)	30.1	-68.2% (active)	-40.2% (active)	-62.5% (active)	29.5	4.1% (active)	-53.6% (active)	-88.6% (active)		2.44% (active)	8.52% (active)	-17.6% (active)	-29.2% (active)
COc1ccc(C(=O)N2CCN(C(=O)c3cc(OC)c(OC)c(OC)c3)CC2)cc1OCCCCOc1cc2c(cc1OC)C(=O)N1CCC[C@H]1C=N2	90.3%	209%	111%	112%	108	-18.9% (active)	105%	-24.2% (active)	110	85.4%	115%	108%	110%	98.8%	101%		129%
C=CCN=C1NC(=O)/C(=C/c2cc(C(C)(C)C)c(O)c(C(C)(C)C)c2)S1	92.1%	95.8%	92.1%	70.3%	74.8	85.7%	46.9%	76.9%	70	47.1%	55.6%	-2.99% (active)		43.8%	46.4%	89.8%	61.4%
CC/C=C\C/C=C\C[C@H]1C/C=C2/C(=O)C=C[C@H]2C/C=C\CCC(=O)O1	4.52% (active)	0.0569% (active)	25.4%	42.6%	31.3	3.81% (active)	-12.1% (active)	40.2%	17.9	12.9%	-7.41% (active)	3.37% (active)	-4.82% (active)	20%	-63.4% (active)	-59.2% (active)	-34.5% (active)
CCc1c(C(=O)Nc2ccc3ccccc3c2)[nH]c(C)c1C(C)=O	75.8%	104%	101%	76.7%	99.7	108%	103%	98.5%	94.8	83.6%	112%	78.7%		84.6%	99.5%	99.1%	84.7%
Cc1ccc2c(c1)C(C)Cc1c(N(C)C)ncnc1N2C (stereo not given)	32.4%	51%	83.9%	61.1%	35.1	59.5%	14%	6.88% (active)	28.5	34.8%	30.6%	-6.18% (active)	20.6%	16.9%	19%	58.2%	26.2%
CC1Cc2c(N(C)C)ncnc2N(C)c2ccc(O)cc21 (stereo not given)	82.9%	103%	99.4%	84.6%	86	93.6%	88.8%	76.2%	84.2	89.7%	88.8%	8.93% (active)		73.9%	79.6%	88.8%	59.9%
COC(=O)CCCCN=Cc1c(O)c(O)c(C(C)C)c2cc(C)c(-c3c(C)cc4c(C(C)C)c(O)c(O)c(C=NCCCCC(=O)OC)c4c3O)c(O)c12	17.7%	16.4%	17.8%	13.7%	40.1	26.4%	14.3%	9.48% (active)	52.8	24.9%	28.2%	25.7%	17%	9.71% (active)	14.9%	29.7%	16.1%
CSc1ccccc1C#C/C=C\C#Cc1ccccc1N1CCCCC1=O	64.3%	103%	96.7%	102%	109	-29.6% (active)	97.6%	-20.4% (active)	102	95.1%	92.1%	107%	100%	94.9%	95%	99.9%	114%

— PubChem BioAssay (NCI)
